# Assay results from PubChem BioAssay (NCATS).
# The source made the active and inactive calls. The call rests on the fitted dose curve.
# Test: qHTS drug screen for cell cycle checkpoint inhibitors in PARPi-resistant BRCA-mutant ovarian cancer cell lines. (AID 1963452)
# Conditions: PEO1/OlaR viability, CellTiter-Glo luminescence, 96 h; for Z-AUC: stronger effect = lower value
# From the text: Women's Malignancies Branch, Center for Cancer Research (CCR),
# National Cancer Institute (NCI), National Institutes of Health (NIH), Bethesda, MD
# Poly (ADP-ribose) polymerase inhibitors (PARPis) have changed the treatment paradigm in breast cancer gene (BRCA) - mutant high-grade serous ovarian carcinoma (HGSC). However, most patients eventually develop resistance to PARPis, highlighting an unmet need for improved therapeutic strategies. Using high-throughput drug screens, we identified ataxia telangiectasia and rad3-related protein/checkpoint kinase 1 (CHK1) pathway inhibitors as cytotoxic and further validated the activity of the CHK1 inhibitor (CHK1i) prexasertib in PARPi-sensitive and -resistant BRCA-mutant HGSC cells and xenograft mouse models. CHK1i monotherapy induced DNA damage, apoptosis, and tumor size reduction. We then conducted a phase 2 study (NCT02203513) of prexasertib in patients with BRCA-mutant HGSC. The treatment was well tolerated but yielded an objective response rate of 6% (1 of 17; one partial response) in patients with previous PARPi treatment. […] BRCA reversion mutation in previously PARPi-treated BRCA-mutant patients was not associated with resistance to CHK1i.
# Among others, 1082 oncology drugs, both approved and investigational, were prioritized based on their status in clinical trial development. […] Drugs with average Z-AUC values less than -1.0 in all three cell lines were classified as "hits" resulting in 151 oncology drug hits. The screen also confirmed cross-resistance between olaparib and other PARPis (rucaparib, niraparib, and talazoparib) in PARPi-resistant PEO1/OlaR and PEO4.
# [1] G. L. Lin, K. M. Wilson, M. Ceribelli, B. Z. Stanton, P. J. Woo, S. Kreimer, E. Y. Qin, X. Zhang, J. Lennon, S. Nagaraja, P. J. Morris, M. Quezada, S. M. Gillespie, D. Y. Duveau, A. M. Michalowski, P. Shinn, R. Guha, M. Ferrer, C. Klumpp-Thomas, S. Michael, C. McKnight, P. Minhas, Z. Itkin, E. H. Raabe, L. Chen, R. Ghanem, A. C. Geraghty, L. Ni, K. I. Andreasson, N. A. Vitanza, K. E.Warren, C. J. Thomas, M. Monje, Therapeutic strategies for diffuse midline glioma from high-throughput combination drug screening. Sci. Transl. Med. 11, (2019).
# [2] T. M. Yamamoto, A. McMellen, Z. L. Watson, J. Aguilera, R. Ferguson, E. Nurmemmedov, T. Thakar, G. L. Moldovan, H. Kim, D. M. Cittelly, A. M. Joglar, E. P. Brennecke, H. Wilson, K. Behbakht, M. J. Sikora, B. G. Bitler, Activation of Wnt signaling promotes olaparib resistant ovarian cancer. Mol. Carcinog. 58, 1770 - 1782 (2019).
# PROTOCOL TABLE (as described by Inglese J, Shamu CE and Guy RK. 2007)
# SEQUENCE No. (e.g., 1, 2, 3, etc.); […] (e.g., Cells, Incubation, Reagent, etc.); VALUE; DESCRIPTION.
# 1; Compounds; 20nL; 1536-well white tissue culture-treated plates.
# 2; Cells; 5 uL; PEO1, PEO4, and PEO1/OlaR cells at 600 cells per well.
# 3; Incubation; 96 hr; 37C, 95% humidity, 5% CO2.
# 4; Reagent; 3 uL; CellTiter-Glo (Promega).
# 5; Incubation; 15 min; room temperature.
# 6; Detection; Luminescence, PHERAstar (BMG Labtech) plate reader.
# NOTES (numbers refer to Sequence numbers above)
# 1. MIPE 5.0 compounds were acoustically dispensed by Echo Acoustic Liquid Handler (Beckman Coulter Life Sciences). Each compound was plated at an 11-point concentration range with 1:3 dilution. Bortezomib, a proteasome inhibitor (final concentration, 20 uM), was used as a positive.
# 2. PEO1, PEO4, and PEO1/OlaR were trypsinized and dispensed in 5 uLof growth medium using a Multidrop Combi dispenser at a density of 600 cells per well to allow compounds to be present during the exponential growth phase.
# 3. Plates were incubated for 96 hours at standard incubator conditions and covered by a stainless steel gasketed lid to prevent evaporation.
# 4. Three microliters of CellTiter-Glo (Promega) were added to each well.
# 5. Plates were incubated at room temperature for 15 min with a stainless-steel lid in place.
# 6. Luminescence readings were taken using PHERAstar (BMG Labtech). […]
# [1] = measured here: PEO1 parental Z-AUC
# Potency means the concentration at half of the fitted maximal effect.
SMILES,Potency,Z-AUC [1],Z-AUC (measured here: PEO4 Z-AUC),Z-AUC
COCCn1c2c([n+](Cc3cnccn3)c1C)C(=O)c1ccccc1C2=O,0.049 µM (active),-3.26,-3.48,
C[C@@H]1COC(Nc2ccc3ncnc(Nc4ccc(OCc5nccs5)c(Cl)c4)c3c2)=N1,13.8 µM (active),-1.34,-1.07,
OCc1ccc(-c2ccc(-c3ccc(CO)s3)o2)s1,,1.79,1.79,1.64 (inactive)
Clc1ccc2ncc(-c3cccc(NC4CNC4)n3)n2c1,,0.128,-0.613,-0.578 (inactive)
C=CC(=O)Nc1cccc(Oc2nc(Nc3ccc(N4CCN(C)CC4)cc3)ncc2Cl)c1,,-0.559,-0.604,-0.847 (inactive)
CN1c2cc(O)c(N=NC(N)=O)cc2CC1S(=O)(=O)O (configuration not stated),,0.677,1.13,1.01 (inactive)
Cc1cnc(-c2cnc(NCCNc3ccc(C#N)cn3)nc2-c2ccc(Cl)cc2Cl)[nH]1,,0.904,0.844,1.35 (inactive)
Cc1ccc(C(=O)Nc2ccc(CN3CCN(C)CC3)c(C(F)(F)F)c2)cc1C#Cc1cnc2cccnn12,,-1.43,-0.606,-2.19 (inactive)
CCS(=O)(=O)c1cccc(-c2cc(C(=O)NC3CCN(C)CC3)c(C)c3[nH]c4ncc(C)cc4c23)c1,,-0.937,-0.883,-0.945 (inactive)
COc1cc2nccc(Oc3ccc(NC(=O)C4(C(=O)Nc5ccc(F)cc5)CC4)cc3)c2cc1OC,,0.252,-0.118,-0.0071 (inactive)
NC1(Cc2ccc(Cl)cc2)CCN(c2ncnc3[nH]ccc23)CC1,,-1.02,-1.03,-0.805 (inactive)
Cn1c2cc(S(C)=O)sc2c2cnn(Cc3cccc(N)c3)c(=O)c21 (configuration not stated),,0.817,0.912,1.34 (inactive)
COc1cc2c(Nc3ccc(NC(=O)c4ccccc4)cc3)ncnc2cc1OCCCN1CCOCC1,,0.378,-0.00174,0.665 (inactive)
Nc1ccc(C(=O)c2cc3c(ccc4ccccc43)[nH]2)cc1,,-0.727,-0.792,-0.0185 (inactive)
